Growth data for 14 molecules are collected here from PubChem BioAssay (NCI).

Common to all, as to test: NCI-60 one-dose screen, 48 h (100 = growth as untreated, 0 = no growth, -100 = all killed)
What all share (conditions): 10 µM unless noted

For test [1], the system named is RPMI-8226 leukemia.
Test [2] concerns OVCAR-8 ovarian.
Test [3] relates to OVCAR-5 ovarian.
The subject of test [4] is OVCAR-4 ovarian.
Test [5] relates to SK-OV-3 ovarian.
Test [6] relates to IGROV1 ovarian.
Test [7] concerns OVCAR-3 ovarian.
In test [8] the test system is HS 578T breast.
Test [9] relates to NCI/ADR-RES ovarian.
The test system of test [10] is T-47D breast.

This is part of a sample that, as a whole, favours compounds with a hit. Of some 83,000 tested, about 20% had one in any assay.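 Percent growth is the endpoint: 0 to 100 indicates growth inhibition (40 means 60% inhibition), 0 means no net growth, and negative values indicate cell death.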 Unmarked numbers belong to inactive results. Calls of active or inactive are those of the source. How the source made its calls: active means growth percent below 10; inactive means the rest.

Consider `COc1ccccc1-c1ccc2nc(NC(=O)Nc3cc(C(F)(F)F)cc(C(F)(F)F)c3)sc2c1`, for which the growth in test [1] was -15.9% (active); in [2], 9.39% (active); in [3], 20.5%; in test [4], 16.5%; in test [5], -13.2% (active); in test [6] it was 42.4%. Further, the growth was 8% (active) in test [7], -0.697% (active) in test [8], 5.44% (active) in test [9] and -13.5% (active) in test [10].
In the case of `C=C1C(=O)O[C@H]2[C@H]1CC/C(COC(=O)Nc1nc3ccccc3[nH]1)=C\CC[C@@]1(C)O[C@@H]21`, the growth in test [1] is 31.6%; in test [2] it was 80.8%; in [3], 127%; in test [4], 81.3%; in [5], 89.1%; in test [6], 27.9%. The growth in test [7] is 17.3%; in test [8] it was 94.5%; in [9], 92.1%; in test [10] it was 50.3%.
With `C=C(C)[C@@H]1CC[C@]2(C(=O)OCCCC[P+](c3ccccc3)(c3ccccc3)c3ccccc3)CC[C@]3(C)[C@H](CC[C@@H]4[C@@]5(C)CC[C@H](OC(=O)C(Cl)Cl)C(C)(C)[C@@H]5CC[C@]43C)[C@@H]12`, the growth in test [1] is -40% (active); in test [2], -1.54% (active); in [3] it was -1.72% (active); in test [4], -0.103% (active); in [5], -5.89% (active); in [7], -42.7% (active). Moreover, the growth in test [8] was -0.621% (active); in [9], 52.7%; in [10] it was -14.3% (active).
As to `Oc1c(CCl)cc(Cl)cc1Cc1cc(Cl)cc(Cc2cc(Cl)cc(CCl)c2O)c1O`, the growth was 4.65% (active) in test [1]; 16.7% in [2]; 79.8% in [3]; 48% in test [4]; 36% in test [5]; 19.2% in [7]. Moreover, the growth is 26.1% in [8], 14% in test [9] and 22.1% in [10].
As for `O=C(Nc1nc2ccc(C(F)(F)F)cc2s1)c1cc(Cl)ccc1O`, the growth in test [1] was -5.53% (active); in test [2] it was 12.9%; in test [3] it was 28%; in [4] it was 20.2%; in test [5], -16.2% (active); in [7] it was 8.08% (active). The growth in test [8] was 5.64% (active); in test [9], -4.36% (active); in test [10] it was -5.13% (active).
As for `Nc1c(C(=O)Nc2ccccn2)sc2nc3c(cc12)CCCCCC3`, the growth in test [1] was 5.43% (active); in test [2], 19.3%; in [3] it was 46.6%; in [4] it was 23.6%; in test [5] it was 19%; in [7], -44.5% (active). Besides, the growth is 18.9% in [8], 18.8% in test [9] and 23.4% in test [10].
Regarding `CCCCOc1nc2ccc(C)cc2cc1/C=C/C(=O)/C=C/c1ccc2c(c1)OCO2`, the growth is 5.04% (active) in [1]; 38.7% in test [2]; 131% in [3]; 95.4% in [4]; 106% in [5]; 74.6% in [7]. Besides, the growth in test [8] is 101%; in test [9], 91.7%; in test [10] it was 62.7%.
For the molecule `O=C1CC(c2ccc(O)c(O)c2)Oc2cc(O)c([C@@H]3O[C@H](CO)[C@@H](O)[C@H](O)[C@H]3O)c(O)c21` (stereo partly drawn), the growth is 99.3% in test [1]; 101% in test [2]; 98.7% in test [3]; 101% in [4]; 103% in test [5]; 104% in test [7]. In addition, the growth in test [8] is 105%; in [9] it was 110%; in [10], 95.8%.
For the molecule `O=C1[C@@H](OS(=O)(=O)CC(F)(F)F)[C@H](c2ccc(F)cn2)N1c1cc2c3ccccc3ccc2c2ccccc12`, the growth is 25.1% in [1]; 78.6% in test [2]; 104% in [3]; 86.3% in [4]; 95.8% in [5]; 49.3% in [7]. Besides, the growth in [8] was 68.3%; in test [9] it was 72.2%; in test [10] it was 84.9%.
In the case of `COc1ccc(/C=C/C(=O)/C=C(/C=C/c2ccc(OC)c(OC)c2)OB(F)F)cc1OC`, the growth in test [1] was -20.9% (active); in test [2], 5.06% (active); in test [3] it was 65.2%; in test [4] it was 44.8%; in [5], 81.9%; in test [7], -8.63% (active). Further, the growth in test [8] is 50.2%; in [9], 30.1%; in test [10] it was 35.5%.
Take `CNC(=O)c1cc(Oc2ccc3c(c2)sc2nc(-c4ccc(NC(C)=O)cc4)cn23)ccn1`: the growth in [1] was 60.3%; in test [2], 73%; in test [3], 90%; in [4], 83.5%; in [5], 34%; in test [7] it was 75%. Moreover, the growth in test [8] is 43.4%; in test [9], 52.1%; in test [10], 16.9%.
As to `c1ccc2nc(N3CCOCC3)c(N3CCCCC3)nc2c1`, the growth in [1] is 96.9%; in test [2], 102%; in test [3], 105%; in test [4], 97.6%; in test [5], 101%; in [7] it was 103%. Moreover, the growth is 96.9% in test [8], 100% in test [9] and 75.9% in test [10].
As to `O=C(CCCCCCCCC(=O)Nc1cccc(C2=NCCN2)c1)Nc1cccc(C2=NCCN2)c1`, the growth was 78.6% in [1]; 107% in test [2]; 109% in test [3]; 102% in test [4]; 104% in [6]; 112% in [7]. Besides, the figures for the growth in [8], in [9] and in test [10] were 113%, 104% and 81%, respectively.
Turning to `c1ccc(-c2cn3ccnc3c(-c3ccc4c(c3)ncn4C3CCCCC3)n2)cc1`, the growth in [1] was 81.7%; in test [2] it was 101%; in [3] it was 103%; in test [4] it was 101%; in test [5], 104%; in test [7], 101%. Besides, the values for the growth in [8], in test [9] and in [10] were 101%, 100% and 74.5%, respectively.
